Measured values taken from publication PMC4552634, “A New Set of Chemical Starting Points with Plasmodium falciparum Transmission-Blocking Potential for Antimalarial Drug Discovery” (PLoS ONE, 2015).
Out of some 13,000 compounds screened, about 3,200 (25%) showed an effect of 50% or more. The list shows a part of the results.

Each compound was assayed on P. falciparum stage V gametocytes. Details: 48 h, 5 µM; inhibitor.
Set-up: BacTiter-Glo ATP luminescence viability of purified stage V gametocytes in 384-well plates, per cent inhibition versus DMSO

Compound	% Inhibition [%]
C[C@H](NC(=O)c1c(CN2CCC(N3CCCCC3=O)CC2)c(-c2cccs2)nc2ccccc12)C1CCCCC1 [TCMDC-141620]	-63.06
COc1ccccc1CNC(=O)c1cc(C2CC2)nc2c1cnn2C(C)C [TCMDC-125250]	49.1
O=C(Nc1ccc(Cn2ncc(N3CCCNCC3)c(Cl)c2=O)cc1)Nc1ccc(OCc2ccccc2)cc1 [TCMDC-133319]	26.32
Cc1cc2nc(-c3ccc(C(=O)NC4CCN(Cc5ccccc5)CC4)cc3)[nH]c2cc1C [TCMDC-140428]	-59.23
CC(=O)Nc1ccc(C(=O)Nc2ccc(-c3cccc(-c4nc5ccc(F)cc5[nH]4)c3)cc2)cn1 [TCMDC-136822]	-42.62
CCCc1cc2c3c(N)nc(N)nc3ccc2n1C(CC)CC [TCMDC-137312]	13.64
O=C(CNc1ccc(Cl)c(S(=O)(=O)N2CCCC2)c1)Nc1ccc(Br)cc1F [TCMDC-125102]	24.63
Cc1cc(N)c2cc(NC(=O)/C=C/c3ccccc3Cl)ccc2n1 [TCMDC-139459]	113.2
FC(F)(F)c1ccc(COc2cc(Cl)ccc2Cn2ccnc2)cc1 [TCMDC-137640]	-9.557
O=C(CNC1CCCCC1)Nc1cccc(C(=O)Nc2cccc(C(F)(F)F)c2)c1 [TCMDC-123711]	29.34
CCc1c(CCNCCCCCCNCCc2ccc([N+](=O)[O-])cc2)ccc(O)c1O [TCMDC-132067]	69.46
COc1cc2c(cc1OC)CC(NCc1ccc(-c3ccc4nc[nH]c4c3)cc1)C2 [TCMDC-133474]	37.11
COc1ccc2nccc([C@@H](O)CN3CCC(NCc4cnc5c(c4)NC(=O)CS5)C(F)C3)c2c1 (stereo partly drawn) [TCMDC-141716]	19.26
C=CCOc1ccc2ccccc2c1CNCCCCCCNCc1c(OCC=C)ccc2ccccc12 [TCMDC-137340]	119.9
COc1cc(CCCON2C(N)=NC(N)=NC2(C)C)cc(OC)c1OC [TCMDC-131726]	7.417
Cc1cc(NCCC(=O)Nc2ccccc2)nc(NCCc2ccccc2)n1 [TCMDC-134772]	51
NC(=O)c1cccc(Nc2nccc(Nc3ccc4[nH]c(-c5ccccc5)cc4c3)n2)c1 [TCMDC-138678]	-94.87
COc1ccccc1C1CC(c2ccccc2)=NN1C(=O)c1ccco1 (stereo not shown) [TCMDC-124921]	5.682
Cc1ccnc(Nc2nc(-c3ccccn3)cs2)c1 [TCMDC-125769]	115.7
COc1ccc(NC(=O)[C@H](Cc2ccccc2)Nc2cc(C)nc(NCCc3cccnc3)n2)cc1 [TCMDC-134818]	72.32
CCCc1cc(C(=O)N[C@@H](Cc2ccccc2)[C@H](O)CNC2CCOCC2)c(F)c(N2CCCCS2(=O)=O)c1 [TCMDC-135445]	21.51
CCOC(=O)c1ccc(NC(=O)Nc2ccc(-c3cccc(-c4nc5c(C)cccc5[nH]4)c3)cc2)cc1 [TCMDC-133262]	-3.129
COCC(=O)Nc1nc2ccccc2[nH]1 [TCMDC-125535]	-0.9845
COc1ccc2nccc([C@@H](O)CN3CCC(NCc4ccc5c(c4)sc(=O)n5C)CC3)c2c1 [TCMDC-141149]	-6.737

Compound	% Inhibition [%]
Cc1ccc(C(C)C)c(Oc2cnc(NC(CO)c3ccccc3)nc2N)c1 (stereo not drawn) [TCMDC-135558]	13.9
CCN(CC)C(=O)C(=O)c1c[nH]c2ccc(Cl)cc12 [TCMDC-131976]	21.68
Cc1cccc2[nH]c(-c3ccc(-c4cccc(CNCc5cccc(N)c5)c4)cc3)nc12 [TCMDC-132934]	83.13
COc1cc2nc(NCCc3ccccc3)nc(NC(C)c3ccccc3)c2cc1OC (stereo not shown) [TCMDC-135384]	51.56
COc1ccc2nccc([C@@H](O)CN3CCC(NCCOc4cc(C(F)(F)F)ccc4F)CC3)c2c1 [TCMDC-140658]	14.45
COc1cc2c(cc1NS(=O)(=O)c1ccc(OCc3ccc(Br)cc3)cc1)CCN(C1CCC1)CC2 [TCMDC-136020]	14.15
O=C(CCc1cnc[nH]1)Nc1cccc(-c2ccc(-c3nc4ccccc4[nH]3)cc2)c1 [TCMDC-132155]	31.89
COc1cc(NC(=O)c2sc(-c3ccc(Cl)cc3)cc2NC(=O)CN2CCCC2)ccc1OCCN1CCCC1 [TCMDC-135381]	-9.57
CCN1CCN(c2cc(C)c3cc(NC(=O)c4ccc(OC)c([N+](=O)[O-])c4)ccc3n2)CC1 [TCMDC-123599]	3.112
Cc1ccc(NS(=O)(=O)c2ccc(C(C)N3CCC(N4CCCCC4)CC3)cc2)cc1C (stereo not shown) [TCMDC-133540]	11.79
CCOC(=O)CCCOc1c(OC)cc(Cc2cnc(N)nc2N)cc1OC [TCMDC-137899]	-8.343
COc1cc(CNc2ncc(-c3ccsc3)c(-c3nccs3)n2)cc(OC)c1 [TCMDC-124844]	31.51
C=CCc1cccc(CN2CCC(c3cc(=O)[nH]c(-c4ccccn4)n3)CC2)c1O [TCMDC-124851]	46.78
CC(=O)Nc1ccc(C(=O)Nc2ccc(-c3cccc(-c4nc5c(C)cccc5[nH]4)c3)cc2)cn1 [TCMDC-136831]	74.93
O=C(Cc1ccccn1)Nc1cccc(-c2cccc(-c3nc4ccc(C(F)(F)F)cc4[nH]3)c2)c1 [TCMDC-132177]	-14.6
O=C([C@H]1CCCCN1c1ccc([N+](=O)[O-])c2ccccc12)N1CCN(c2ncccn2)CC1 [TCMDC-135504]	-25.11
CCCc1nc2c(N3CCCN(C(=O)NC4CCCCC4)CC3)cccc2n1Cc1ccccn1 [TCMDC-134632]	-23.2
COc1cc(NC(=O)/C=C/c2ccccc2OC(F)(F)F)cc(OCCN2CCCCC2)c1 [TCMDC-140931]	-34.24
CN1CCC(c2c[nH]c3ccc(NC(=O)Nc4ccc(-c5ccncc5)cc4Cl)cc23)CC1 [TCMDC-139180]	-1.977
C=C[C@]1(C)C[C@@H](OC(=O)CNC[C@@H](O)CN2C[C@H](c3ccnc4ccc(OC)nc34)OC2=O)[C@]2(C)[C@H](C)CC[C@]3(CCC(=O)[C@H]32)[C@@H](C)[C@@H]1O [TCMDC-135366]	-2.122
CNc1nc(N/N=C/c2cc([N+](=O)[O-])c(Cl)cc2Cl)nc(Nc2cccc(C(F)(F)F)c2)n1 [TCMDC-124087]	-4.111
Oc1cccc(Nc2ccnc3cc(-c4ccncc4)ccc23)c1 [TCMDC-138292]	8.476
CCOc1cc(N)c2nc3ccc([N+](=O)[O-])cc3cc2c1 [TCMDC-138134]	64.78
CCc1ccc(C(=O)Nc2cccc(CN3CCCN(Cc4ccc(O)cc4)CC3)c2)cc1 [TCMDC-141884]	21.35

Compound	% Inhibition [%]
COc1ccc2nccc(N3CCN(CCNCc4ccc5c(n4)NC(=O)CO5)CC3)c2c1.Cl [TCMDC-141961]	30.82
O=C(Nc1ccc(-c2ccc(CN3CCNCC3)cc2)cc1)c1cccc(Cl)c1 [TCMDC-132590]	87.95
O=C(Nc1ccc(Br)c(C(F)(F)F)c1)c1cccc([N+](=O)[O-])c1 [TCMDC-123520]	-21.49
COc1ccc(CCNc2nc(N)c3cc(OC)c(OC)cc3n2)cc1.Cl [TCMDC-131888]	1.23
CC1CN(c2ccc(C(=O)NCC3CC3)cc2NC(=O)OCc2ccccc2)CC(C)O1 (stereo not shown) [TCMDC-134641]	11.9
O=S(=O)(Nc1cccc(CCN2CCCCC2CCN2CCCC2)c1)c1ccc2ccccc2c1 (stereo not shown) [TCMDC-134091]	64.43
CCCC(CNCc1ccccc1)CNc1cc(=O)c2ccccc2[nH]1 (stereo not shown) [TCMDC-139434]	43.59
CS(=O)(=O)c1ccc(CNCc2ccc(-c3cccc(-c4nc5cc(F)ccc5[nH]4)c3)cc2)cc1.O=C(O)C(F)(F)F [TCMDC-132904]	15.16
NCC(=O)NC12CC3CC(CC(C3)C1)C2 [TCMDC-131419]	-2.875
Cc1cc(NCCC(=O)Nc2ccccc2)nc(NCC2CCCCC2)n1 [TCMDC-134926]	-30.27
CNS(=O)(=O)Cc1ccc(Nc2nccc(Nc3cccc4c3cnn4C(=O)Nc3ccccc3)n2)cc1 [TCMDC-136315]	19.26
CC1(C)N=C(N)N=C(N)N1OCc1cccc(Cl)c1Cl [TCMDC-131612]	37.87
c1ccc2c(NCCCCCCCCCNc3ccnc4ccccc34)ccnc2c1 [TCMDC-137750]	102.2
CN(C)CCOc1ccc(NC(=O)Nc2ccnc3c(Br)cccc23)cc1Cl [TCMDC-140325]	18.67
O=C(/C=C/c1ccc(Cl)c(Cl)c1)N1CCC(CN2CCC(c3c(-c4ccc(F)cc4)[nH]c4ccccc34)CC2)CC1 [TCMDC-140654]	18.04
O=C(c1cccc(-c2ccc(-c3nc4cc(C(F)(F)F)ccc4[nH]3)cc2)c1)N1CCCCC1CN1CCC(O)C1 (stereo not drawn) [TCMDC-132345]	-7.323
Cc1ccc(Cl)c2sc(N3CCN(C(=O)c4ccc([N+](=O)[O-])o4)CC3)nc12 [TCMDC-124311]	95.54
Cc1cnc(C[S+]([O-])c2nc3ccc(C(F)(F)F)cc3[nH]2)cc1OCc1ccccc1 (stereo not drawn) [TCMDC-131542]	10.44
Nc1ccc2nc(C=Cc3ccccc3)[nH]c2c1 [TCMDC-124430]	29.38
CCN(CC)CCN(Cc1ccc(-c2ccc(C(F)(F)F)cc2)cc1)C(=O)Cn1nc(-c2ccc(C(F)(F)F)cc2)ccc1=O [TCMDC-141575]	69.38
O=C(Cc1cccc(Cl)c1)Nc1ccc(N2CCC(NCc3ccc4ncccc4c3)CC2)cc1 [TCMDC-124660]	24.81
CNC(=O)c1cnc(Nc2ccc(N3CCOCC3)cc2)nc1Nc1cccc(OC)c1 [TCMDC-141386]	-63.88
